Assay: qHTS profiling of the MIPE4 collection as inhibitors of Plasmodium falciparum (3D7) proliferation (AID 743344);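 note: scaled between DMSO vehicle wells and 0.29 µM artemisinin as full inhibition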
Details: P. falciparum 3D7 in erythrocytes, SYBR Green DNA fluorescence, 72 h; at 28.5 µM unless noted
How it was run: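 Erythrocytes infected with P. falciparum (0.3% parasitemia, 2.5% hematocrit) incubated with compounds 72 h at 37 C, 5% CO2. Lysis with saponin/Triton buffer containing SYBR Green I, overnight at room temperature in the dark; DNA fluorescence (485/535 nm) normalised to 0.29 uM artemisinin and DMSO.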
Compound CC(NC(C)(C)C)C(=O)c1cccc(Cl)c1 (stereo not given) has a parasite growth, % of DMSO control of 26.6%.
Compound CN1C(=O)CCS(=O)(=O)C1c1ccc(Cl)cc1 (stereo not given) has a parasite growth, % of DMSO control of 98.6%.
For CCC1(c2ccc(N)cc2)CCC(=O)NC1=O (stereo not given), the parasite growth, % of DMSO control was 89%.
With CC(C)N(CCC(C(N)=O)(c1ccccc1)c1ccccn1)C(C)C (stereo not given) the parasite growth, % of DMSO control was 105%.
With Cn1c(=O)c2[nH]cnc2n(C)c1=O the parasite growth, % of DMSO control was 85.4%.

Reference: PubChem BioAssay (NCATS)
